ATXN2 expr inh – inhibitors of ATXN2 expression; 360,000 compounds, 0.72% hits; Potency, µM (titrated, usually from 57 µM), for the others: at the top dose activity change, negative = inhibition, hits mostly inhibitors; AID 1745845; HEK-293 ATXN2-luciferase reporter, luminescence, 24 h; note: potency is the fitted concentration of half-maximal effect; % is set by controls: 0 for no effect and ±100 for the full control effect; nearly all actives have a fitted effect of over 55% in size
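ATXN2-luciferase reporter cells (luciferase flanked by upstream and downstream ATXN2 gene portions) were treated 24 h at 37 °C with compounds at up to 57 uM. SteadyGlo luminescence gave expression; GF-AFC fluorescence gave viability.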
HepG2 tox – counter-screen for TGF-b inhibitors: cytotoxicity in HepG2 cells | HepG2 CAGA-GFP viability, ATP luminescence, 18 h | 410,000 compounds, 0.76% hits | Potency, µM (doses to about 46.1 µM), inactives show at the top dose activity change, negative = cytotoxicity, hits mostly cytotoxic; note: potency is the fitted concentration of half-maximal effect
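CellTiter-Glo luminescence gave cytotoxicity after 18 hours at 37 degrees C. The cells were HepG2 CAGA-GFP in 1% FBS DMEM, stimulated with 500 pg/mL TGF-beta after compound addition. %Activity was normalised to no-cell wells (complete cell-killing) and DMSO (no toxicity), and curves were fitted and classified.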
CtBP-E1A blk – blocks the CtBP interaction with E1A. AlphaScreen GST-E1A/His-CtBP binding, 1536-well; stronger effect = lower value. activity change, % (concentration not given with the values). 340,000 compounds, 0.49% hits. AID 651724; in the data active = activity change below about -65%; inconclusive = mostly about -30% to -63%; note: % is set by controls: 0 for no effect and ±100 for the full control effect
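Homogeneous bead-based format: GST-tagged E1A captured on glutathione donor beads, His-tagged CtBP on nickel acceptor beads; compounds precede bead addition by 2 h at 37 °C.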
TGFb SMAD3 inh – TGF-b pathway inhibition | AID 588855 | 410,000 compounds, 1.2% hits | HepG2 CAGA-GFP TGF-b/SMAD3 reporter, GFP fluorescence, 18 h; TGF-beta stimulated, 500 pg/mL final | Potency, µM (series often up to 46.1 µM), inactives show top-dose activity, negative = inhibition, usual class: inhibitors; note: potency is the fitted concentration of half-maximal effect; % is set by controls: 0 for no effect and ±100 for the full control effect; nearly all actives have a fitted effect of over 65% in size
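Using HEPG2 CAGA-GFP reporter cells at 1000 cells/well, we pinned test compounds, stimulated with recombinant TGF-beta (500 pg/mL final) and measured total well GFP after 18 h.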
Six1-Eya2 inh – Six1/Eya2 interaction inhibition; Q15475+O00167; AlphaScreen GST-Six1/His-Eya2 binding, biochemical; stronger effect = lower value; activity change, % (test concentration not listed); 360,000 compounds, 0.56% hits; AID 651725; in the data active = activity change below about -65%; inconclusive = mostly about -30% to -63%; note: % is set by controls: 0 for no effect and ±100 for the full control effect
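AlphaScreen with GST-Six1 and His-Eya2 (5X mix: 250 nM and 500 nM), glutathione donor and nickel acceptor beads; buffer 50 mM Tris pH 8.0, 300 mM NaCl, 1 mM TCEP; 1 h at 37 C in the dark.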
ATXN viability – cell viability loss in ATXN counter-screen | S2 cells (HEK-293 line with an ATXN2-luciferase reporter) viability, CellTiter-Fluor protease fluorescence, 24 h | Potency, µM (series often up to 56.7 µM), hits mostly cytotoxic | 400,000 compounds, 0.49% hits | AID 651635; note: potency is the fitted concentration of half-maximal effect; nearly all actives have a fitted effect of over 40% in size
Active calls of the source: *; i = inactive; ? = inconclusive; / = no result shown; ! = not active in a repeat; [ ] = dose if it differs, or a comment. Most compounds without a hit are left out; they make up all but 2.8% or so of the library. Unless noted, calls come from the whole dose curve; as a rule, active = well fitted curve in the direction sought with a large enough effect; inconclusive = small, poorly fitted or top-dose-only effect, or another doubt; inactive = no such curve, though single readings can be large; an effect the other way counts as inactive or inconclusive.

SMILES	ATXN2 expr inh	HepG2 tox	CtBP-E1A blk	TGFb SMAD3 inh	Six1-Eya2 inh	ATXN viability
O=C(C[C@H]1C/C=C\C[C@H](NC(=O)OCC2c3ccccc3-c3ccccc32)C(=O)OC[C@H](Cc2ccccc2)NC1=O)N[C@H](CO)Cc1ccccc1	?	13µM*	-4	?	2	?
S=C(NCc1ccccc1)NCc1ccccc1Cl	-4%	-43%	-68*	?	-3	i
CCOc1ccc(C2c3c(oc4ccc(C)cc4c3=O)C(=O)N2c2nc(C)c(C)s2)cc1OC (configuration not stated)	7%	-2%	/	15%	/	i
O=C(NC1CCCC1)c1ccc(CSc2nc3cccnc3n2Cc2ccccc2)cc1	7%	-43%	/	18µM*	/	i
CC(=O)N1CCCc2cc(S(=O)(=O)N3CCCC(C(=O)Nc4ccc(F)cc4F)C3)ccc21 (configuration not stated)	-19%	-36%	/	?	/	i
Cc1c(C(=O)N(C)Cc2ccccc2)sc2nc(-c3ccc(F)cc3)cn12	/	-61%	/	13µM*	/	/
CC(C)C[C@H](NC(=O)c1[nH]cnc1C(=O)Nc1ccccc1)C(=O)OC(C)(C)C	?	-121%	/	16µM*	10	?
O=C(NCC1Cc2cc(F)cc(-c3cnccn3)c2O1)c1cccc(Cl)c1 (configuration not stated)	/	/	/	/	/	i
CC(NC(=O)c1cccnc1)c1nnc2n1CCN(Cc1ccc(-c3ccccc3Cl)o1)CC2 (configuration not stated)	/	/	/	/	/	i
COC(=O)c1ccccc1C(=O)N1CCc2c(cnc(C)c2CNC(=O)c2ccccc2F)C1	/	/	/	/	/	i
COc1cc(N=C2C(=O)N3CCCc4cccc2c43)cc(OC)c1	-14%	35%	-76*	-11%	6	i
CCOC(=O)C(=O)c1csc(NC=O)n1	12%	/	/	/	/	i
COc1ccc(/C=C/C(=O)c2ccc([N+](=O)[O-])o2)cc1	?	-58%	3	?	2	?
O=c1c2ccccc2nc2c3ccccc3c(NCc3ccccn3)nn12	-16%	-14%	-69*	-2%	?	?
CC(C)(C)OC(=O)N1CCC(c2c(C(=O)NCCN3CCC(Cc4ccccc4)CC3)cnn2-c2cccc(Cl)c2)CC1	/	7.1µM*	/	?	/	/
CCN1CCCC1CNCc1cc2c(OC)c(OC)c(OC)cc2nc1N(C)C (configuration not stated)	/	/	/	/	/	i
OC(c1cc(C(F)(F)F)nc2c(C(F)(F)F)cccc12)C1CCCCN1 (configuration not stated)	?	-97%	0	?	39	/
COc1ccc([N+](=O)[O-])c(S(=O)(=O)c2ccc(Cl)cc2)n1	?	0.63µM*	8	1.8µM*	-5	/
C/C=C/c1cc(CN2CCN(c3ccccc3)CC2)c(O)c(OC)c1	118%	-33%	-7	-12%	-23	i
Cc1cccc(C(=O)N2CCC(=O)N([C@H](COCc3cccc(C(F)(F)F)c3)Cc3ccccc3)CC2)c1	?	/	0	/	-4	32µM*
Cc1ccc2nc(-c3ccc(O)cc3)c(Nc3ccc(Cl)cc3)n2c1	/	-83%	/	18µM*	/	/
C=CCn1c(SCC(=O)Nc2ccc3c(c2)OCO3)nnc1-c1cc(Br)ccc1O	-18%	-10%	-92*	-29%	-85*	i
COc1cc(Br)cc(/C=N/NC(=O)Cc2ccccc2)c1O	?	-66%	3	10µM*	?	/
C/C=C(\C)C(=O)NCCN1C2=NC[C@H](C(C)C)N2C[C@H]1Cc1ccc(O)cc1	-2%	-1%	-7	-2%	4	i
COc1ccc2c(CNCc3cccs3)c(C(=O)O)n(Cc3ccc(F)cc3Cl)c2c1	1%	-61%	/	?	/	i
SMILES	ATXN2 expr inh	HepG2 tox	CtBP-E1A blk	TGFb SMAD3 inh	Six1-Eya2 inh	ATXN viability
c1ccc(-c2n[nH]c(-c3ccccn3)n2)nc1	-21%	-42%	-95*	-4%	-92*	i
Cc1cccc(C(O)c2ncc(-c3ccc(Cl)cc3)[nH]2)c1C (configuration not stated)	-32%	-39%	-10	?	-11	22µM*
Cc1ccccc1Nc1nc(-c2cccnc2)nc2ccccc12	-19%	-12%	4	1%	-3	i
COC(=O)[C@H](Cc1ccccc1)NC(=O)c1ccc2ccccc2n1	5%	2%	-10	-1%	6	i
COc1cc2ccnc(C=NO)c2cc1OC	/	-35%	-28	-2%	-86*	i
CC(Sc1nc2c([nH]c3ccccc32)c(=O)n1-c1ccccc1)c1ccccc1 (configuration not stated)	/	-46%	/	?	/	/
Nc1ncnc2c1c(-c1ccc(Oc3ccccc3)cc1)cn2C1CCCC1	-34%	-70%	-27	22µM*	-10	?
COc1cc(O)oc1C=Nc1ccc(C(=O)O)cc1	-31%[11.3 µM]	14µM*	-5	-3%	7	i
COc1ccc(-c2noc(-c3ccc(N4CCN(c5ccc(OC)cc5)CC4)c([N+](=O)[O-])c3)n2)cc1	3%	-11%	/	?	/	i
O=C1/C(=C/c2cccnc2)CCC/C1=C\c1cccnc1	18µM*	-99%	0	4µM*	-7	11µM*
CCOC(=O)C(NCc1ccccn1)(NC(=O)c1cccnc1)C(F)(F)F (configuration not stated)	-11%	-92%	0	-17%	-83*	i
O=C(Nc1ccccc1Cl)c1cc(C2CCCCN2S(=O)(=O)c2ccc(F)cc2F)on1 (configuration not stated)	-29%	-18%	7	18%	0	i
O=C1C(SCCO)=C(SCCO)C(=O)c2ccccc21	?	7.1µM*!	?	3.2µM*	-3	/

Bioassay records as filed in PubChem.
